A number with no mark means an inactive call.
What follows are compounds tested on gramicidin D channels in DC22:1PC lipid vesicles (bilayer-modifying potency) (assay: initial Tl+ fluorescence quench rate relative to no-drug control (NormRate, gramicidin monomer-dimer shift) (ratio (fold of control)); higher = stronger bilayer-modifying effect (equilibrium shifted toward conducting dimers), active = 1.5 or more). Settings: 10 µM; lipid concentration 50 µM; temperature: 25 °C.
Protocol: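 Stopped-flow fluorescence quench assay: ANTS-loaded DC22:1PC large unilamellar vesicles doped with gramicidin D (1:2000), 50 µM lipid, equilibrated 10 min with 10 µM drug (0.1% DMSO), mixed with Tl+ quench buffer at 25°C. Initial quench rate (Tl+ influx) was fitted with a modified stretched exponential and normalised to the no-drug control rate (NormRate); duplicates from two independent LUV preparations (triplicates for 7 drugs).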

| Structure (SMILES) | initial Tl+ fluorescence quench rate |
| --- | --- |
| COc1cccn2c(C(=O)N3CCCCC3)c(C(F)(F)F)nc12 | 1.08 |
| CS(=O)(=O)c1cccc(-c2cnc3[nH]cc(-c4ccc(CCC(=O)O)cc4)c3c2)c1 | 1.09 |
| COc1cccc(-c2nc3c(N4CCCC4)cccc3n2C[C@H]2CCCN2)n1 | 1.21 |
| Cc1[nH]c2cc(F)cc(F)c2c(=O)c1-c1ccc(Oc2ccc(OC(F)(F)F)cc2)cc1 | 1.11 |
| c1csc(-c2cnc3sc(NCC4CCOCC4)nn23)c1 | 1.71 (active) |
| CCN(CC)CCCN1CCN(C(=O)c2cccc(-c3noc(C(F)(F)F)n3)c2)CC1 | 1.25 |
| Cc1nc(-c2cccc(NCc3ccccc3)c2)[nH]c1C | 1.24 |
| O=C(NCc1cc(Cl)cc(Cl)c1)c1c(C(F)(F)F)nc2ccccn12 | 1.21 |
| Cn1ncc2c(N3CCOCC3)nc(NCCc3c[nH]c4ccccc34)nc21 | 3.03 (active) |
| CC(C)(C)n1nc(Cc2ccc(F)c(Cl)c2)c2c(N)ncnc21 | 1.84 (active) |
| Cc1nn2c(O)c3c(nc2c1-c1ccc(F)cc1)CCCC3 | 1.07 |
| Cc1ccccc1C(=O)N1N=C(Nc2ccccc2)SC1(C)C | 2.12 (active) |
| O=C(c1cc2ccccc2o1)N1CCN(Cc2ccc3c(c2)OCO3)CC1 | 1.08 |
| CC[C@H](Sc1nc2ccccc2o1)C(=O)Nc1nccs1 | 1.18 |
| COc1ccc2nc(C)cc(OCC(=O)Nc3ccccc3OC)c2c1 | 1.11 |
| CN1CCC(c2cc(-c3ccncc3)c(-c3ccc(F)cc3)[nH]2)CC1 | 1.03 |
| O=C1COCc2ccc(Br)cc2N1Cc1ccc(C(F)(F)F)cc1 | 1.55 (active) |
| O=C(Cn1ccnc1[N+](=O)[O-])NCc1ccccc1 | 1.01 |
| O=C(Nc1ccc2c(c1)B(O)OC2)c1ccccc1C(F)(F)F | 1.06 |
| c1ccc(C[C@@H]2CN(c3nccc(Oc4ccc(-n5ccnc5)cc4)n3)CCN2)cc1 | 1.26 |

| Structure (SMILES) | initial Tl+ fluorescence quench rate |
| --- | --- |
| O=C(NC1CCCCC1)N1CCN(Cc2ccc3c(c2)OCO3)CC1 | 1.13 |
| CCc1cc(=O)n(C)c(S[C@H](C)C(=O)Nc2ccc(F)cc2)n1 | 1.15 |
| CNc1snc(C)c1C(=O)NCCOc1ccc(OC)cc1 | 1.06 |
| FC(F)(F)c1cccc(-c2nc3c(NCc4ccncc4)nccc3[nH]2)c1 | 1.76 (active) |
| COc1ccc(C2=NCCN2)cc1-c1cn(-c2cccc(C3=NCCN3)c2)nn1 | 1.2 |
| Cc1cc(Nc2ccc(C(F)(F)F)cc2)n2ccnc2n1 | 1.05 |
| NCC(=O)N1CCn2c(nc(-c3ccccc3)c2Nc2ccc3c(c2)OCO3)C1 | 1.36 |
| Clc1cccc(CO[C@H]2CCc3ccccc3[C@@H]2n2ccnn2)c1 | 1.37 |
| CC(C)/N=c1\cc2n(-c3ccc(Cl)cc3)c3ccccc3nc-2cc1Nc1ccc(Cl)cc1 | 5.63 (active) |
| CCN(CC)S(=O)(=O)c1ccc(C(=O)Nc2cc(C)nn2-c2nc(C)c(C)c(=O)[nH]2)cc1 | 1.57 (active) |
| Nc1ncnc2c1ncn2C[C@@H](O)[C@@H](O)C(=O)O | 1.05 |
| COc1cccc2c(C)nc(N=C(N)N)nc12 | 1.08 |
| COC(=O)c1cccc2oc(-c3cccc(OC)c3NC(=O)c3cc(-c4ccccc4)on3)nc12 | 1.76 (active) |
| CNC(=O)[C@H]1Cc2ccccc2N1C(=O)Cc1ccc(F)cc1 | 1.04 |
| COc1ccc2nccc(NC(=O)C3CCN(CCc4ccc(Cl)cc4)CC3)c2n1 | 1.09 |
| COc1ccc(-c2onc(C(F)(F)F)c2-c2ccc(Cl)cc2)c(O)c1 | 1.38 |
| COc1ccc(Cl)cc1NC(=O)CN(C)C(=O)c1cnn(-c2ccccc2)n1 | 3.28 (active) |
| CC(=O)NC[C@H]1CN(c2ccc(-c3ccc(CNCc4cn[nH]n4)cc3)c(F)c2)C(=O)O1 | 1.37 |
| Cc1cc2nc(NC(=O)C(C)(C)C)nc(Cl)c2n1Cc1ccc(Cl)cc1 | 1.77 (active) |
| CC[C@H](C)NC(=O)c1ccc(NC(=O)C2(c3ccccc3)CCCC2)cc1 | 1.75 (active) |

Source: the supplement of paper PMC9948646
